Source: PubChem BioAssay AID588342 (National Center for Advancing Translational Sciences (NCATS), 2011)
The campaign covered roughly 360,000 compounds. About 25,000 (6.9%) were called active. A call without a number means that no potency is given here. About 9% were inconclusive and are not listed. Calls follow the shape of the dose curve; as a rule, active = well fitted inhibition curve with a large enough effect; inconclusive = small, poorly fitted or top-dose-only effect; inactive = flat fitted curve, though single readings scatter. For the sample, actives were picked, then their nearest neighbours and some compounds at random.

Molecular target: Luciferin 4-monooxygenase (Photinus pyralis) (UniProt P08659)
Assay: qHTS profiling assay for firefly luciferase inhibitor/activator using purifed enzyme and Km concentrations of substrates (counterscreen for miR-21 project); also: nearly all actives have a fitted effect of over 55% in size
Details: purified FLuc, luminescence inhibition; series mostly up to 57.5 µM
From the text: MLPCN Grant: 1 R21 NS059478-01 (miR-21 grant) Assay Provider: NCGC NCGC Assay Overview: Firefly (Photinus pyralis) luciferase is one of the most commonly used transcriptional reporters for a number of reasons. It is considered one of the more dynamically responsive reporters -that is, responsive to changes in reporter transcription - as it requires no post-translational modifications and is enzymatically active directly after protein synthesis (Wood, 1998). Additionally, the half-life of the luciferase protein is short relative to other reporter-gene products (Wood, 1995). Whereas reporters with long half-lives potentially allow for increased signal due to accumulation of reporter-gene product, once accumulated in the cell, dynamic changes in reporter-gene expression may be difficult to detect(Fan and Wood, 2007; Almond et al., 2004). It has been shown that wild-type P. pyralis luciferase has a half-life of approximately […] hours in mammalian cells (Thompson et al., 1991). Firefly luciferase reporter-gene assays are also generally considered one of the most sensitive assay types (Wood, 1995; Wood, 1998). Although light produced in a bioluminescence reaction is of lower intensity than that produced during fluorescence emission, this is offset by little to no background light inherent to luminescent assays. Thus the luciferase reporter can be expressed at much lower levels than fluorescent proteins while still providing robust signal. # However, it was initially observed, in 1991, by Thompson et al., that compounds that resemble the substrates of firefly luciferase (FLuc) can act as competitive inhibitors of the enzyme, and that these compounds, upon interaction with luciferase in the cell, can actually stabilize the protein and increase its half-life. Accumulated intracellular FLuc protein can be measured as an increase in luminescence signal, upon addition of detection reagents (which contain high concentrations of FLuc substrates) commonly used in high-throughput screening. In cell-based reporter gene assays that use FLuc as the reporter gene to quantitate the potential influence of a given compound against the target biology, this apparent increase in luminescence can mistakenly be interpreted as identification of a compound that is active against the target of interest. This is the case for the miR-21 FLuc reporter gene assay used to identify inhibitors of the miR-21 pathway (PubChem AID 2289) - compounds of interest will inhibit miR-21 biogenesis/expression or activity, and are identified by causing an increase in luminescence, due to increased FLuc translation. However, FLuc inhibitory compounds that stabilize the FLuc protein will give an identical read-out, making it difficult to distinguish compounds that are active against the target from those active against FLuc. Previous profiling work to determine the prevalence of compounds that affect FLuc enzymatic activity (PubChem AID 411) identified that ~3% of the MLSMR library (then at ~72K) inhibited FLuc. […] Since the MLSMR had grown to ~350K compounds, and since it was expected that a significant percentage of compounds found active in the miR-21 FLuc assay would be FLuc inhibitors, the library was screened for activity against FLuc using a biochemical assay of purified FLuc and KM concentrations of FLuc substrates (D-luciferin and ATP).
NCGC Assay Protocol Summary: Reagents: 50mM Tris acetate, pH 7.5; 10mM Mg acetate; 10uM D-luciferin (Sigma #L9504); 10uM ATP; 0.01% Tween-20; 0.05% BSA; 10nM P. pyralis luciferase (Sigma #L9506) Control compounds used were two known firefly luciferase inhibitors (compounds (2) and (5) in Auld et al., 2010), and DMSO. […]

Chain of Luciferin 4-monooxygenase (Photinus pyralis) (P08659 whole entry, looked up): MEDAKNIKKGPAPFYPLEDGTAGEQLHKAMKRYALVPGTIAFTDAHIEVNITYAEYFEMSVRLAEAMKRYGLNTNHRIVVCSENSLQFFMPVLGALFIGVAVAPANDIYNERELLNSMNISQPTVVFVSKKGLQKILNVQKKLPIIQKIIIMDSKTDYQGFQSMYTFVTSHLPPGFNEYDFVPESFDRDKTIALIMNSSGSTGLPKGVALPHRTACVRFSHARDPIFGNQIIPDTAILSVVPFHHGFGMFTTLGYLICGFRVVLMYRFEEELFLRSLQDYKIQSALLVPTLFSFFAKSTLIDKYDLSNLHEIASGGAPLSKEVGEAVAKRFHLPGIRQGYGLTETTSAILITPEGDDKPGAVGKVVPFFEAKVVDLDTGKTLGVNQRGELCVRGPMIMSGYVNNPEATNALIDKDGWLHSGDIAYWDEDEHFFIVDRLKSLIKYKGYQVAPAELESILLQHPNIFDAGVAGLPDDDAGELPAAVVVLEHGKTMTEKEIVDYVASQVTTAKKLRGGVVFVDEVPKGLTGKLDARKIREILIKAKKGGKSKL

Q: `Cc1nc(C)c2c(c1C(F)(F)F)-c1ccccc1C2(F)F` was tested. Which Potency did it give?
A: inactive

Q: For `c1ccc(C2=Nc3cccc4cccc(c34)N2)cc1`, which Potency is on record?
A: 15.1 µM (active)

Q: `Cc1ccc(NC(=O)CN(C)C(=O)c2cccc(S(=O)(=O)N3CCCC3)c2)cc1` was tested. Which Potency did it give?
A: inactive

Q: How did the Potency turn out when `O=C(Nc1ccc(N2CCOCC2)cc1)c1ccc(-c2ccccc2[N+](=O)[O-])o1` was run?
A: 3.38 µM (active)

Q: `CCC1CN(S(=O)(=O)c2cc(-c3cc(C)no3)ccc2C)c2cc(C)ccc2O1` (centres undefined) was tested. Which Potency did it give?
A: inactive

Q: With `Cc1cccc(-n2ncc(C(=O)N3CCC(C)CC3)c2C2CCN(C(=O)OC(C)(C)C)CC2)c1` as the compound, how does the Potency read?
A: inactive

Q: How did the Potency turn out when `Cc1ccccc1NC(=O)c1cc(S(=O)(=O)Nc2cccc(C(=O)O)c2)ccc1Cl` was run?
A: inactive

Q: Which Potency does the source give for `COc1ccc(-c2cn3cccnc3n2)cc1` here?
A: 13.5 µM (active)

Q: `Nc1c(-c2ccc(F)cc2)cnn1C1CCS(=O)(=O)C1` (centres undefined) was tested. Which Potency did it give?
A: inactive

Q: Which Potency does the source give for `COc1ccc(S(=O)(=O)/N=C2\C=C(NS(=O)(=O)c3ccccc3)C(=O)c3ccccc32)cc1` here?
A: 15.1 µM (active)

Q: Which Potency does the source give for `CC(C)(C)c1ccc(NC(=O)NCc2ccco2)cc1` here?
A: 23.9 µM (active)

Q: How did the Potency turn out when `Nc1nnc(SCC(=O)NCC(=O)Nc2ccc(F)c(F)c2F)s1` was run?
A: inactive

Q: With `Cc1ccc(-n2c(C)cc(C(=O)CSc3nnc4ccccn34)c2C)cc1` as the compound, how does the Potency read?
A: 2.13 µM (active)

Q: Which Potency does the source give for `Cc1ccc(Cn2ccc(NC(=O)C3C4CCC(C4)C3C(=O)O)n2)cc1` (centres undefined) here?
A: inactive

Q: `CCOc1ccc(NC(=O)CC2C(=O)N(c3cccc(OC)c3)C(=O)N2C2CCCCC2)cc1` (centres undefined) was tested. Which Potency did it give?
A: inactive

Q: How did the Potency turn out when `Cc1ccc(Cl)cc1N1CCN(C(=O)C2CCC(CNS(=O)(=O)c3cccs3)CC2)CC1` (centres undefined) was run?
A: inactive

Q: How did the Potency turn out when `O=C(NCCc1ccc(F)cc1)c1ccc(S(=O)(=O)N2CCCCC2)cc1` was run?
A: inactive

Q: How did the Potency turn out when `Cc1ccc(C)c(S(=O)(=O)c2nnn3c2nc(N2CCOCC2)c2sccc23)c1` was run?
A: inactive

Q: `Cc1ccccc1C(=O)O` was tested. Which Potency did it give?
A: inactive

Q: How did the Potency turn out when `CCN(CC)C(=O)CSC1c2ccccc2C(=O)N1c1ccccc1` (centres undefined) was run?
A: inactive

Q: For `COC(=O)c1ccc(S(=O)(=O)N2CCc3ccccc3C2)cc1`, which Potency is on record?
A: inactive

Q: For `Cc1ccc(-c2noc(CSc3nnnn3-c3ccccc3)n2)cc1`, which Potency is on record?
A: inactive

Q: How did the Potency turn out when `CCN(CC(=O)Nc1ccc2c(c1)OCO2)S(=O)(=O)c1ccccc1` was run?
A: inactive

Q: How did the Potency turn out when `O=C(CN1C(=O)S/C(=C\c2ccccc2Cl)C1=O)NC1C=CS(=O)(=O)C1` (centres undefined) was run?
A: inactive

Q: `CCc1cccc(NC(=O)CN(c2ccc(C)c(C)c2)S(=O)(=O)c2ccsc2C(=O)OC)c1` was tested. Which Potency did it give?
A: inactive

Q: With `O=C(O)c1ccccc1CSc1nc2ccccc2s1` as the compound, how does the Potency read?
A: 19 µM (active)

Q: How did the Potency turn out when `O=C(NCc1ccco1)C1CCCN1S(=O)(=O)c1ccccc1C(F)(F)F` (centres undefined) was run?
A: inactive

Q: For `NC(=O)COc1ccccc1C(=O)NC12CC3CC(CC(C3)C1)C2`, which Potency is on record?
A: inactive

Q: For `Cc1ccc(-n2c(SCC(=O)N3CCC(C(=O)O)CC3)nc3ccccc3c2=O)cc1C`, which Potency is on record?
A: 13.5 µM (active)

Q: `COc1ccc(NC(=O)C2C3CCC(O3)C2C(=O)O)cc1OC` (centres undefined) was tested. Which Potency did it give?
A: inactive

Q: `Cc1c(NC(=O)Cc2ccccc2)cccc1-c1nc2cccnc2s1` was tested. Which Potency did it give?
A: inactive

Q: With `Cc1c(C=O)c2ccccc2n1CC(=O)O` as the compound, how does the Potency read?
A: inactive

Q: With `Cn1c(=O)c2c(SCC(=O)NCC3CCCO3)nc(-c3ccccc3F)nc2n(C)c1=O` (centres undefined) as the compound, how does the Potency read?
A: inactive

Q: How did the Potency turn out when `COc1cccc(C(=O)Nc2cc3c(cc2Br)OCCCO3)c1` was run?
A: 4.78 µM (active)

Q: `CC(C)CNS(=O)(=O)c1ccc(C(=O)Nc2ccc3c(c2)OCO3)cc1` was tested. Which Potency did it give?
A: inactive

Q: Which Potency does the source give for `CCCc1cc(=O)[nH]c(SCc2cc(=O)oc3c(C)c(C)ccc23)n1` here?
A: inactive

Q: `COCCN1C(=O)C(=O)/C(=C(/O)c2ccc(S(=O)(=O)N3CCOCC3)cc2)C1c1ccc(O)c(OC)c1` (centres undefined) was tested. Which Potency did it give?
A: inactive

Q: How did the Potency turn out when `CC(=O)c1ccc(OCCN2CCOCC2)cc1` was run?
A: inactive

Q: Which Potency does the source give for `O=C(CSc1nccn1-c1ccc(F)cc1)Nc1cccc2ccccc12` here?
A: inactive

Q: `CCc1nn(CC(=O)NCC(C)c2ccccc2)c(=O)c2cc3occc3n12` (centres undefined) was tested. Which Potency did it give?
A: inactive

Q: How did the Potency turn out when `O=C(CCn1c(=O)c2sccc2n(Cc2ccc(F)cc2)c1=O)NCc1ccc2c(c1)OCO2` was run?
A: inactive

Q: With `CCn1cc(C(=O)NCc2ccc(OC)cc2OC)c(=O)c2ccc(C)nc21` as the compound, how does the Potency read?
A: inactive

Q: Which Potency does the source give for `CC(C)(C)C(=O)Nc1ccc(C(=O)N/N=C/c2ccccc2OC(=O)c2ccc(Cl)cc2Cl)cc1` here?
A: inactive

Q: For `CCCc1ccc(OCc2ccc(C(=O)N/N=C/c3cccc([N+](=O)[O-])c3)o2)c(OC)c1`, which Potency is on record?
A: inactive

Q: How did the Potency turn out when `CCOc1cccc(NC(=O)Cn2nc(-c3ccc4c(c3)OCCO4)ccc2=O)c1` was run?
A: inactive

Q: Which Potency does the source give for `COC(=O)c1ccccc1NS(=O)(=O)c1ccc2c(c1)CCCN2C(C)=O` here?
A: inactive

Q: For `O=C(Oc1ccc(-c2nnco2)cc1)c1ccc(F)c(S(=O)(=O)N2CCOCC2)c1`, which Potency is on record?
A: inactive

Q: Which Potency does the source give for `CC(=O)Nc1ccc(S(=O)(=O)Nc2cccc(NC(=O)C(C)(C)C)c2)cc1` here?
A: inactive

Q: `CN(C(=O)COC(=O)c1ccc(Br)o1)c1c(N)n(Cc2ccccc2)c(=O)[nH]c1=O` was tested. Which Potency did it give?
A: inactive

Q: `CCOC(=O)c1c(N)n(-c2cccc(C)c2C)c2nc3ccccc3nc12` was tested. Which Potency did it give?
A: inactive

Q: `CCCn1c(C)cc(/C=C(\C#N)C(=O)OCC(=O)N(C)c2c(N)n(Cc3ccccc3)c(=O)[nH]c2=O)c1C` was tested. Which Potency did it give?
A: 10.7 µM (active)

Q: `COc1cc(C(=O)NCC(c2ccc(Cl)cc2)N2CCOCC2)cc(OC)c1OC` (centres undefined) was tested. Which Potency did it give?
A: inactive

Q: Which Potency does the source give for `COc1ccc(-c2cc(C(=O)n3cnc4ccccc43)c3ccccc3n2)cc1` here?
A: 5.36 µM (active)

Q: With `Cc1ccc(S(=O)(=O)c2cn(Cc3ccccc3)c3cc(N4CCCC4)c(F)cc3c2=O)c(C)c1` as the compound, how does the Potency read?
A: inactive

Q: For `COc1ccc(/C(O)=C2/C(=O)C(=O)N(c3nc(C)c(C)s3)C2c2ccco2)cc1` (centres undefined), which Potency is on record?
A: inactive

Q: Which Potency does the source give for `O=C(O)c1ccccc1-c1ccccc1C(=O)Nc1cccc2ccccc12` here?
A: inactive

Q: For `CC(=O)c1cccc(NC(=S)N2CCN(S(C)(=O)=O)CC2)c1`, which Potency is on record?
A: inactive

Q: Which Potency does the source give for `Cc1ccc(CNC(=O)CCc2c(C)nc3c(c(C)nn3-c3ccccc3)c2C)cc1` here?
A: inactive

Q: For `COc1cc(NS(=O)(=O)c2ccc(NC(C)=O)cc2)cc(OC)c1`, which Potency is on record?
A: inactive

Q: For `FC(F)(F)c1cnc(Oc2ccccc2-c2nnc(-c3ccc(Cl)cc3)o2)c(Cl)c1`, which Potency is on record?
A: inactive

Q: `CCCN1Cc2cccc(C(=O)Nc3ccc(S(=O)(=O)N4CCCCCC4)cc3)c2C1=O` was tested. Which Potency did it give?
A: inactive

Q: Which Potency does the source give for `O=C(NCC#CCSc1nnc(-c2cccc3ccccc23)o1)c1cccs1` here?
A: inactive

Q: Which Potency does the source give for `Clc1ccc(-n2nnnc2-c2cnc(-c3ccccn3)nc2-c2cccs2)cc1` here?
A: inactive

Q: For `Cc1cccc(NC(=O)CSc2nc3[nH]ncc3c(=O)[nH]2)c1`, which Potency is on record?
A: inactive
